Source: PubChem
Hits are enriched below; roughly 3.9% of the tested compounds scored in any of these assays.
MITF TRPM1 HTS: activators of MITF-driven TRPM1 promoter reporter, primary screen, cell-based, SK-MEL-5, luciferase, single point; SK-MEL-5 TRPM1-promoter luciferase, 24 h; % of positive control, neutral wells = 0; activation, % at 12.5 µM; hit rate 0.75% among 300,000; AID 588334, 2011;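 active = mean activation of at least 80% with every replicate also reaching 80%; inconclusive = mean reaches 80% but some replicate falls short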;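 note: 0% = neutral control wells and 100% = parthenolide positive control wells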
HSF-1 act: HSF-1 activators, primary screen, NIH3T3-HGL cells, MG132 stress, luminescence, single point; NIH3T3-HGL HSF-1 luciferase reporter, 8 h; 100% = twice DMSO control signal; activation, % at 9 µM; hit rate 1.7% among 300,000; AID 504408, 2011;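 active = mean replicate activation of at least 50% with a set share of replicates each reaching 50%; inconclusive = only one of those two conditions met; inactive = mean below 50% and too few replicates reaching it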;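 note: 0% = median of the neutral control wells and 100% = twice that signal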
HSF1 inh: HSF1 inhibitors in luciferase reporter cells, primary screen, cell-based, NIH3T3, luminescence; NIH3T3-HGL HSE-luciferase, MG132-induced, luminescence 8 h; active compounds read low; activity change, negative = inhibition, % at 7.5 µM (by protocol); hit rate 0.77% among 300,000; AID 2098, 2009;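 active = more than half of replicate wells show activity change below -50%, luminescence cut by over half; inconclusive = some wells, but at most half, below -50%; inactive = no replicate well below -50%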;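 note: luciferase reports HSF-1 transcriptional activity via heat shock element; 0% = median of DMSO wells and -100% = zero luminescence signal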
Wnt act: Wnt/beta-catenin pathway activators, primary screen, cell-based, plate reader, single point; Wnt/beta-catenin reporter cell assay, activator; activation, % at 9.35 µM; hit rate 1.2% among 300,000; AID 743398, 2014; in the data active = activation above about 30%, passing the limit was not always enough; inconclusive = no clear call, values can overlap the other calls;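 note: 0% = neutral control wells and 100% = positive control wells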
esBAF inh: Bmi1 luciferase reporter increase in mESCs, primary screen, esBAF inhibitor project, mouse ES cells, Bmi1 luciferase knock-in, single point. 24 h; 100% = twice the neutral-well signal. reporter increase, % at 12.5 µM. hit rate 2% among 350,000; in the data active = activation above about 40%; inconclusive = no clear call, values can overlap the other calls;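 note: 0% = median of the plate's neutral control wells and 100% = double that signal; a rise in the Bmi1 reporter signal indicates esBAF inhibition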
The depositor's hits bear a star.

COCC(=O)Nc1ccc2c(c1)C(=O)N(C)C[C@H](OC)[C@H](C)CN(C(=O)Cc1cccnc1)[C@@H](C)CO2 was read as esBAF inh 0.
O=C(CSc1nnc(-c2ccco2)n1Cc1ccccc1)c1ccccc1 was read as MITF TRPM1 HTS 91*, HSF-1 act 13, HSF1 inh 12 and esBAF inh 44*.
CSc1ncccc1C(=O)OCc1ccccc1F was read as MITF TRPM1 HTS 56, HSF-1 act 31, HSF1 inh 22, Wnt act -1 and esBAF inh 50*.
Screening COCCCNC(=O)c1cc(-c2cccnc2)nc2ccccc12 returned MITF TRPM1 HTS 0, HSF-1 act -2, HSF1 inh -6, Wnt act 0 and esBAF inh -2.
For Cc1cc(NC(=O)c2ccc(N3CCCC3)c([N+](=O)[O-])c2)no1 the results were MITF TRPM1 HTS 0, HSF-1 act 7, HSF1 inh -5 and Wnt act 16.
`COc1ccccc1NC(=O)N1C[C@@H](C)[C@H](OC)CN(C)C(=O)c2cc(NC(=O)c3cnccn3)ccc2OC[C@H]1C` gave esBAF inh -2.
For COc1ccc(NC(=O)CSc2nnc(Cn3cnc([N+](=O)[O-])n3)n2C)cc1 the results were MITF TRPM1 HTS 3, HSF-1 act 67*, HSF1 inh 34 and Wnt act -5.
Screening C=CCn1c(=O)c2c3c(sc2n2c(Nc4ccc(OC)cc4)nnc12)CCCC3 returned MITF TRPM1 HTS 8, Wnt act -1 and esBAF inh 2.
For Cc1cccc(NC(=O)/C(C#N)=C/c2ccccc2Cl)n1 the results were MITF TRPM1 HTS 3, HSF-1 act -13, HSF1 inh 1, Wnt act 3 and esBAF inh -9.
Screening Cc1c(NC(=O)COC(=O)c2ccc(O)cc2)c(=O)n(-c2ccccc2)n1C returned MITF TRPM1 HTS -5, Wnt act -1 and esBAF inh -12.
`CC(C)c1cc(C(=O)Nc2cc(Br)ccc2O)no1` gave MITF TRPM1 HTS 40, HSF-1 act 18, HSF1 inh 7, Wnt act 15 and esBAF inh 78*.
`Cc1ccc2[nH]c(C(=O)Nc3ccc(F)cc3)cc2c1` gave MITF TRPM1 HTS 70, HSF-1 act 33, HSF1 inh 25, Wnt act 10 and esBAF inh 62*.
Screening Cc1ccc(Cl)cc1NC(=O)c1ccc(CSc2nnnn2C)cc1 returned MITF TRPM1 HTS 13, HSF-1 act 7, HSF1 inh 9 and esBAF inh 13.
Screening COc1ccc(-c2nnc(SCc3csc(N)n3)n2C)cc1 returned MITF TRPM1 HTS 7 and esBAF inh 6.
COCc1cccc(-c2csc(C(O)c3cccc(OC)c3)n2)c1 (centres undefined) was read as Wnt act 5 and esBAF inh 11.
`CC1CCN(S(=O)(=O)c2ccc(C(=O)Nc3ccccn3)cc2)CC1` gave MITF TRPM1 HTS 52, HSF-1 act 6, HSF1 inh 11 and Wnt act 20.
`COc1cc(NC(=O)c2c(OC)cccc2OC)ccc1NC(=O)c1cc2ccccc2o1` gave MITF TRPM1 HTS 93*, HSF-1 act 52*, HSF1 inh 35, Wnt act 2 and esBAF inh inconclusive.
`CCC(=O)N(C)C[C@H]1Oc2ncc(Br)cc2C(=O)N([C@H](C)CO)C[C@@H]1C` gave esBAF inh -2.
`COc1ccc2nc(NC(=O)c3ccccc3C(=O)O)sc2c1` gave MITF TRPM1 HTS 2, HSF-1 act 2, HSF1 inh 0, Wnt act 1 and esBAF inh 9.
`O=C(O)c1ccc(/C=N/NC(=O)c2ccc3c(c2)OCCO3)cc1` gave MITF TRPM1 HTS -3, HSF-1 act -11, HSF1 inh -19, Wnt act 1 and esBAF inh 2.
For COc1ccccc1CN(C)C(=O)C1COc2ccccc2O1 (centres undefined) the results were HSF-1 act -63, HSF1 inh inconclusive, Wnt act 39* and esBAF inh 1.
`CCCCCCc1ccc(-c2ccc(C#N)cc2)cc1` gave Wnt act 4.
For Cc1cccc(NC(=O)NC2CCCCCCC2)c1 the results were MITF TRPM1 HTS 36, Wnt act 20 and esBAF inh 62*.
`O=C(Cn1nnc2ccccc21)c1ccc(Cl)cc1` gave MITF TRPM1 HTS 74, HSF-1 act 28, HSF1 inh 9, Wnt act 45* and esBAF inh 15.
`C(=N\Nc1nc2ccccc2[nH]1)/c1cccs1` gave MITF TRPM1 HTS 58, HSF-1 act 113*, HSF1 inh 99, Wnt act 51* and esBAF inh 67*.
Screening CCOc1ccc(/C=N/NC(=O)c2ccoc2C)cc1OC returned MITF TRPM1 HTS 35, HSF-1 act 13, HSF1 inh 20, Wnt act 20 and esBAF inh 48*.
For Oc1ccccc1/C=N/NC(=S)NC1CC2CCC1C2 (centres undefined) the results were MITF TRPM1 HTS 43, HSF-1 act 34, HSF1 inh 9, Wnt act 23 and esBAF inh 66*.
Screening Cc1ccc(S(=O)(=O)N(C)C[C@@H]2OCCCC[C@H](C)Oc3ccc(NC(=O)Nc4ccccc4)cc3C(=O)N([C@@H](C)CO)C[C@H]2C)cc1 returned esBAF inh 0.
Screening O=C(NCc1cccs1)c1cc2c(s1)-c1ccccc1OC2 returned HSF-1 act 48, HSF1 inh 35, Wnt act -1 and esBAF inh 68*.
`O=C(c1ccccc1)N1C[C@H]2[C@@H](c3ccccc31)[C@@H](CO)N2Cc1cc(F)ccc1F` gave esBAF inh -1.
c1cncc(-c2nc3ccccc3[nH]2)c1 was read as MITF TRPM1 HTS 10, HSF-1 act -3 and HSF1 inh 5.
`COc1cccc2sc(Nc3nc(-c4cc5ccccc5oc4=O)cs3)nc12` gave MITF TRPM1 HTS -2, HSF-1 act -4, HSF1 inh -2 and Wnt act -9.
Screening CCn1c(COc2ccccc2OC)nc2ccccc21 returned MITF TRPM1 HTS 39, HSF-1 act 14, HSF1 inh 4, Wnt act 2 and esBAF inh inconclusive.
Screening COc1ccc(C2=NOC(C(=O)Nc3c(C)n(C)n(-c4ccccc4)c3=O)C2)cc1OC (centres undefined) returned HSF-1 act -79, HSF1 inh -73*, Wnt act -4 and esBAF inh 5.
Screening O=C(Nc1ccc(C(=O)Oc2ccccc2)c(O)c1)c1ccccc1 returned MITF TRPM1 HTS 54, HSF-1 act 42, HSF1 inh 36 and Wnt act 28.
For Cc1cccc(OCCCC(=O)Nc2ccc(S(N)(=O)=O)cc2)c1 the results were MITF TRPM1 HTS -1, HSF-1 act 12, HSF1 inh -3, Wnt act 36* and esBAF inh -2.
`c1ccc(Cc2nc3ccccc3o2)cc1` gave MITF TRPM1 HTS 28, HSF-1 act -84, HSF1 inh -81* and esBAF inh 10.
